Measured values taken from PubChem BioAssay AID1159580 (chemical genetic matrix, 2015).
Screen size: about 5,500 compounds; about 2,000 (36%) were called active. About 18% were inconclusive and are not listed. Cut-off read from the data, not from the text of the source: active = normalized growth mostly below about 0.91 (no sharp cut-off); inconclusive = no clear call, values can overlap the other calls; inactive = mostly above about 0.92. The list shows a part of the results.

Assay: chemical genetic growth profiling, strain panel (AID 1159580);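 note: tested at 20 µM; growth read once vehicle control cultures reached saturation at 30 °C; 1 = growth at the plate median or of vehicle wells; lower values mean less growth of the strain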
Settings: growth OD

Measured: normalized growth

COc1ccc2c(=O)ccoc2c1
inactive: S. cerevisiae deletion strains, locus YJR043C, strain POL32, stronger effect = lower value 1.01 | S. cerevisiae deletion strains, locus YJR075W, strain HOC1, stronger effect = lower value 1.04 | S. cerevisiae deletion strains, locus YKL009W, strain mrt4, stronger effect = lower value 0.99 | S. cerevisiae deletion strains, locus YKL068W, stronger effect = lower value 1.03 | S. cerevisiae deletion strains, locus YKL085W, strain MDH1 (second series), stronger effect = lower value 1.03 | S. cerevisiae deletion strains, locus YKL085W, strain MDH1, stronger effect = lower value 1.03 | S. cerevisiae deletion strains, locus YKL160W, strain elf1, stronger effect = lower value 1.02 | S. cerevisiae deletion strains, locus YKL190W, strain CNB1, stronger effect = lower value 1.02 | S. cerevisiae deletion strains, locus YKR001C, strain vps1, stronger effect = lower value 0.947 | S. cerevisiae deletion strains, locus YKR026C, strain gcn3, stronger effect = lower value 1.03 | S. cerevisiae deletion strains, locus YKR091W, strain srl3, stronger effect = lower value 1.02 | S. cerevisiae deletion strains, locus YLL001W, strain dnm1, stronger effect = lower value 1.02 | S. cerevisiae deletion strains, locus YLL026W, stronger effect = lower value 1.02 | S. cerevisiae deletion strains, locus YLL041C, strain sdh2, stronger effect = lower value 0.972 | S. cerevisiae deletion strains, locus YLR027C, strain aat2, stronger effect = lower value 1.02 | S. cerevisiae deletion strains, locus YLR039C, strain RIC1, stronger effect = lower value 1.01 | S. cerevisiae deletion strains, locus YLR058C, strain SHM2, stronger effect = lower value 1.02 | S. cerevisiae deletion strains, locus YLR102C, strain apc9, stronger effect = lower value 1.01 | S. cerevisiae deletion strains, locus YLR221C, strain rsa3, stronger effect = lower value 1.03 | S. cerevisiae deletion strains, locus YLR258W, strain gsy2, stronger effect = lower value 1.02 | S. cerevisiae deletion strains, locus YLR262C, strain YPT6 (second series), stronger effect = lower value 1.04 | S. cerevisiae deletion strains, locus YLR262C, strain YPT6, stronger effect = lower value 1.06 | S. cerevisiae deletion strains, locus YLR268W, strain sec22, stronger effect = lower value 0.987 | S. cerevisiae deletion strains, locus YLR320W, strain mms22, stronger effect = lower value 1.03 | S. cerevisiae deletion strains, locus YLR330W, strain CHS5, stronger effect = lower value 1.02 | S. cerevisiae deletion strains, locus YLR342W, strain FKS1 (second series), stronger effect = lower value 1.03 | S. cerevisiae deletion strains, locus YLR342W, strain FKS1, stronger effect = lower value 1.02 | S. cerevisiae deletion strains, locus YLR357W, strain rsc2, stronger effect = lower value 1.02 | S. cerevisiae deletion strains, locus YLR370C, strain arc18, stronger effect = lower value 1.02 | S. cerevisiae deletion strains, locus YLR371W, strain rom2, stronger effect = lower value 1.02 | S. cerevisiae deletion strains, locus YLR384C, strain iki3, stronger effect = lower value 1.02 | S. cerevisiae deletion strains, locus YLR418C, strain cdc73, stronger effect = lower value 0.979 | S. cerevisiae deletion strains, locus YML016C, strain PPZ1, stronger effect = lower value 1.01 | S. cerevisiae deletion strains, locus YML032C, strain rad52, stronger effect = lower value 0.993 | S. cerevisiae deletion strains, locus YML120C, strain ndi1, stronger effect = lower value 1.03 | S. cerevisiae deletion strains, locus YML124C, strain tub3, stronger effect = lower value 1.01 | S. cerevisiae deletion strains, locus YMR058W, strain fet3, stronger effect = lower value 1.02 | S. cerevisiae deletion strains, locus YMR078C, strain ctf18, stronger effect = lower value 1.01 | S. cerevisiae deletion strains, locus YMR125W, strain sto1, stronger effect = lower value 1.03 | S. cerevisiae deletion strains, locus YMR129W, stronger effect = lower value 1.02 | S. cerevisiae deletion strains, locus YMR205C, strain PFK2, stronger effect = lower value 1.03 | S. cerevisiae deletion strains, locus YMR223W, strain ubp8, stronger effect = lower value 0.986 | S. cerevisiae deletion strains, locus YMR231W, strain pep5, stronger effect = lower value 1.02 | S. cerevisiae deletion strains, locus YMR263W, strain SAP30, stronger effect = lower value 1.02 | S. cerevisiae deletion strains, locus YMR307W, strain GAS1, stronger effect = lower value 1.02 | S. cerevisiae deletion strains, locus YNL067W, strain RPL9B, stronger effect = lower value 1.01 | S. cerevisiae deletion strains, locus YNL071W, strain lat1, stronger effect = lower value 1.05 | S. cerevisiae deletion strains, locus YNL128W, strain TEP1, stronger effect = lower value 1.03 | S. cerevisiae deletion strains, locus YNL153C, strain GIM3, stronger effect = lower value 1.01 | S. cerevisiae deletion strains, locus YNL209W, strain ssb2, stronger effect = lower value 1.02 | S. cerevisiae deletion strains, locus YNL233W, strain BNI4, stronger effect = lower value 1.01 | S. cerevisiae deletion strains, locus YNL248C, strain rpa49, stronger effect = lower value 1.03 | S. cerevisiae deletion strains, locus YNL250W, strain rad50, stronger effect = lower value 1.05 | S. cerevisiae deletion strains, locus YNL271C, strain bni1, stronger effect = lower value 1 | S. cerevisiae deletion strains, locus YNL298W, strain CLA4, stronger effect = lower value 0.977 | S. cerevisiae deletion strains, locus YNL307C, strain MCK1, stronger effect = lower value 0.984 | S. cerevisiae deletion strains, locus YNL322C, strain KRE1 (second series), stronger effect = lower value 1.03 | S. cerevisiae deletion strains, locus YNL322C, strain KRE1, stronger effect = lower value 1.02 | S. cerevisiae deletion strains, locus YNR049C, strain mso1, stronger effect = lower value 1.02 | S. cerevisiae deletion strains, locus YNR052C, strain pop2, stronger effect = lower value 1 | S. cerevisiae deletion strains, locus YOL006C, strain TOP1, stronger effect = lower value 0.962 | S. cerevisiae deletion strains, locus YOL012C, strain htz1 0.848 | S. cerevisiae deletion strains, locus YOL147C, strain pex11, stronger effect = lower value 1.01 | S. cerevisiae deletion strains, locus YOR001W, strain rrp6, stronger effect = lower value 1.03 | S. cerevisiae deletion strains, locus YOR061W, strain CKA2, stronger effect = lower value 1.02 | S. cerevisiae deletion strains, locus YOR069W, strain VPS5, stronger effect = lower value 1.01 | S. cerevisiae deletion strains, locus YOR070C, strain gyp1, stronger effect = lower value 1.02 | S. cerevisiae deletion strains, locus YOR080W, strain dia2, stronger effect = lower value 1.01 | S. cerevisiae deletion strains, locus YOR083W, strain WHI5, stronger effect = lower value 1.02 | S. cerevisiae deletion strains, locus YOR106W, strain vam3, stronger effect = lower value 1.03 | S. cerevisiae deletion strains, locus YOR136W, strain idh2, stronger effect = lower value 1.01 | S. cerevisiae deletion strains, locus YOR144C, strain elg1, stronger effect = lower value 1 | S. cerevisiae deletion strains, locus YOR184W, strain ser1, stronger effect = lower value 0.988 | S. cerevisiae deletion strains, locus YOR265W, strain rbl2, stronger effect = lower value 1.01 | S. cerevisiae deletion strains, locus YOR270C, strain vph1, stronger effect = lower value 1.03 | S. cerevisiae deletion strains, locus YOR290C, strain snf2, stronger effect = lower value 1.04 | S. cerevisiae deletion strains, locus YOR316C, strain cot1, stronger effect = lower value 1.01 | S. cerevisiae deletion strains, locus YPL051W, strain arl3, stronger effect = lower value 1.02 | S. cerevisiae deletion strains, locus YPL055C, strain LGE1, stronger effect = lower value 1.04 | S. cerevisiae deletion strains, locus YPL078C, strain atp4, stronger effect = lower value 1.02 | S. cerevisiae deletion strains, locus YPL106C, strain sse1, stronger effect = lower value 1.01 | S. cerevisiae deletion strains, locus YPL240C, strain hsp82, stronger effect = lower value 1.03 | S. cerevisiae deletion strains, locus YPL241C, strain CIN2, stronger effect = lower value 1.02 | S. cerevisiae deletion strains, locus YPR119W, strain clb2, stronger effect = lower value 1.01 | S. cerevisiae deletion strains, locus YPR141C, strain kar3, stronger effect = lower value 1.01 | S. cerevisiae deletion strains, locus YPR163C, strain tif3, stronger effect = lower value 1.01 | S. cerevisiae deletion strains, locus YPR167C, strain met16, stronger effect = lower value 1.02 | S. cerevisiae deletion strains, strain wtn01, stronger effect = lower value 0.997 | S. cerevisiae strains, strain wild type, stronger effect = lower value 1.02
